The values below come from ChEMBL document CHEMBL1961873, “Compounds: GSK PKIS; Assays: Nanosyn kinase panel” (2012).

Assay [1] has as its target Protein kinase C gamma type (Homo sapiens) (UniProt P05129). Particulars: at 1 µM.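 Note: each value is an averaged percent inhibition of the enzyme.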
Assay [2] has as its target T1, Protein kinase C iota type (Homo sapiens) (UniProt P41743).
T1 sequence (whole entry): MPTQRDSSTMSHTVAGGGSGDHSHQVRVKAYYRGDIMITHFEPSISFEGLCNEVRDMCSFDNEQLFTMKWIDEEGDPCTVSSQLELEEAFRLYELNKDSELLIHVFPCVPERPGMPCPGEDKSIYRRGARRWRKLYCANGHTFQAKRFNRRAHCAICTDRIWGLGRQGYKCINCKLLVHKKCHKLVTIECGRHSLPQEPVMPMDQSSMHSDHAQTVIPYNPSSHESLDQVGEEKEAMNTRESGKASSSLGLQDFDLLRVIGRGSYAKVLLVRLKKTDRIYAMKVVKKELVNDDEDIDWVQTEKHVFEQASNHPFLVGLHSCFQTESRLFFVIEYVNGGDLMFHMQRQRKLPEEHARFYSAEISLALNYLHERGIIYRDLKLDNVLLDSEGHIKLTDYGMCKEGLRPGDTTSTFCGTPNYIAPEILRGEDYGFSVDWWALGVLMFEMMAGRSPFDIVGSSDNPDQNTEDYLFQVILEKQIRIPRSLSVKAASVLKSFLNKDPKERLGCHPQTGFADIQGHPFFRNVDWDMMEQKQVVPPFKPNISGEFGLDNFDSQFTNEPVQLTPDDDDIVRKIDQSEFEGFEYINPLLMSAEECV
Particulars: at 0.1 µM.

The target of assay [3] is T1, Protein kinase C iota type (Homo sapiens). The following applies: at 1 µM.
Assay [4] addresses Protein kinase C theta type (Homo sapiens) (UniProt Q04759). The following applies: at 0.1 µM.
The target is the same in assay [5]. Particulars: at 1 µM.
Assay [6] concerns the target Protein kinase C beta type (Homo sapiens) (UniProt P05771). The following applies: at 0.1 µM.
Assay [7] shares this target. Particulars: at 1 µM.
Assay [8] deals with T2, Serine/threonine-protein kinase D1 (Homo sapiens) (UniProt Q15139).
T2 sequence (whole entry): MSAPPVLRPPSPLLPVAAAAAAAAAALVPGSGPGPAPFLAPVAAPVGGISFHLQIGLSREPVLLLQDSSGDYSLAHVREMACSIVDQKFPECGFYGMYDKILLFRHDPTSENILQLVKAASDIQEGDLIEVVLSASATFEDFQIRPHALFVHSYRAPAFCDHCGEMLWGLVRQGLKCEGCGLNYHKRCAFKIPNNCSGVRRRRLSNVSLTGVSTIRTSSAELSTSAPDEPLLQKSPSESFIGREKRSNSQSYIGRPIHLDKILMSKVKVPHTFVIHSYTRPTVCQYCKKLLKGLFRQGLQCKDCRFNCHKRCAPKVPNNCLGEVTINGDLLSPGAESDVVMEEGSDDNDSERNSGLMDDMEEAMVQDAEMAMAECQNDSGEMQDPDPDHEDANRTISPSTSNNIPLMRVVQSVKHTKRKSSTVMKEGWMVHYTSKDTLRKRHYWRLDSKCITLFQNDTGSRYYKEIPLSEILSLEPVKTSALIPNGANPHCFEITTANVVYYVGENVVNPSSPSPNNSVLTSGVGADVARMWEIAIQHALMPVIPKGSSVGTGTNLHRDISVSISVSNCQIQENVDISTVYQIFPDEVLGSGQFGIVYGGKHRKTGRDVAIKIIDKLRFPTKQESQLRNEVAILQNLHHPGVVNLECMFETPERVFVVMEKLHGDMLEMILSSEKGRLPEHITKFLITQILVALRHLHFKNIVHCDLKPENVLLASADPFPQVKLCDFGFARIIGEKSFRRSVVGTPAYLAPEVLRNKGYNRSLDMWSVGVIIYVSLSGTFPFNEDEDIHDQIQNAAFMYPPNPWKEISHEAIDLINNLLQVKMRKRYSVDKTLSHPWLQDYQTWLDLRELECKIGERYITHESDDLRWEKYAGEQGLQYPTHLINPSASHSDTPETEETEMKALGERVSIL
The following applies: at 0.1 µM.

The target of assay [9] is T2, Serine/threonine-protein kinase D1 (Homo sapiens). The following applies: at 1 µM.
Assay [10] concerns the target T3, Serine/threonine-protein kinase D2 (Homo sapiens) (UniProt Q9BZL6).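 Note: reported percent inhibition values are means, part of the GSK PKIS kinase panel screen.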
T3 sequence (whole entry): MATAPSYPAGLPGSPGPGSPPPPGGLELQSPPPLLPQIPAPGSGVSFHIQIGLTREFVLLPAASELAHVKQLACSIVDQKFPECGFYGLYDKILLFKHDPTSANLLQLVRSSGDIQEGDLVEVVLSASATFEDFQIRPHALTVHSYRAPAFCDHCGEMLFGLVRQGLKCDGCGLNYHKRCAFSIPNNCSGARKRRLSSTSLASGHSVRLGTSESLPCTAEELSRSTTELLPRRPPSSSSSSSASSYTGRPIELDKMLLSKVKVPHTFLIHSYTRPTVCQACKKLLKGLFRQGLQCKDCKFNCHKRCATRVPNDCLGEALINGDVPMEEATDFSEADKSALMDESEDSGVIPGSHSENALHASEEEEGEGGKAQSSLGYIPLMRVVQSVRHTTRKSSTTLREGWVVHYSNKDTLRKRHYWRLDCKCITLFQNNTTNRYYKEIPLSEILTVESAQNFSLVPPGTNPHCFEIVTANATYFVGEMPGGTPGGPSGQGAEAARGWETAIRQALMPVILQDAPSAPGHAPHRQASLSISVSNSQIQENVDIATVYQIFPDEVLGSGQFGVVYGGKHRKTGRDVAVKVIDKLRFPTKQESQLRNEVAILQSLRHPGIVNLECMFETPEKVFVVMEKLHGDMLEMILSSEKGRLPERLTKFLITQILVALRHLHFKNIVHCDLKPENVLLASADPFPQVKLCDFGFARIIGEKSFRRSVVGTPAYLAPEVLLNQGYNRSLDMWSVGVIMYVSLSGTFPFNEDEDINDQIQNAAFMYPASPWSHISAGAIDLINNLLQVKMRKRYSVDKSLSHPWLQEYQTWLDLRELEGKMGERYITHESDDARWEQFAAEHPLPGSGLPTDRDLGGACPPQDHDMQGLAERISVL
Particulars: at 0.1 µM.

Sequence of Protein kinase C beta type (Homo sapiens) (P05771 2-671 limits assumed): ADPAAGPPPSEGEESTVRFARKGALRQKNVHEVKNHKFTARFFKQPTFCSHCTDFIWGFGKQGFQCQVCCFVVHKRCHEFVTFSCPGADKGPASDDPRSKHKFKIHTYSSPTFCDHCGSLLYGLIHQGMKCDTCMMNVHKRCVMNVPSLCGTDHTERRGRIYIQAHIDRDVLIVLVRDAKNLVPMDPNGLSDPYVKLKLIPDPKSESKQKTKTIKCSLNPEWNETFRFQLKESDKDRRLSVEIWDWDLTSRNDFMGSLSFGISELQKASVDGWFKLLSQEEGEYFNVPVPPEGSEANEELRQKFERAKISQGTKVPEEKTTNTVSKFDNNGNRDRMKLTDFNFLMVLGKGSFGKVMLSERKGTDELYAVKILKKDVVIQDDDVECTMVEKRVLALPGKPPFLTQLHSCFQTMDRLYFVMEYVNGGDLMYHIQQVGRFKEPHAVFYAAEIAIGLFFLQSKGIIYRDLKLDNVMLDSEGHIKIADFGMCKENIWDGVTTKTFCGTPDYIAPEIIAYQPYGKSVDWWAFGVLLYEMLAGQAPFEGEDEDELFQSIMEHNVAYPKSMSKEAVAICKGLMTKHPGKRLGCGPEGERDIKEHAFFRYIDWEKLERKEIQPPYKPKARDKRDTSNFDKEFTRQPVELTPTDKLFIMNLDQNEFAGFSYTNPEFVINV
Sequence of Protein kinase C theta type (Homo sapiens) (Q04759 whole entry, looked up): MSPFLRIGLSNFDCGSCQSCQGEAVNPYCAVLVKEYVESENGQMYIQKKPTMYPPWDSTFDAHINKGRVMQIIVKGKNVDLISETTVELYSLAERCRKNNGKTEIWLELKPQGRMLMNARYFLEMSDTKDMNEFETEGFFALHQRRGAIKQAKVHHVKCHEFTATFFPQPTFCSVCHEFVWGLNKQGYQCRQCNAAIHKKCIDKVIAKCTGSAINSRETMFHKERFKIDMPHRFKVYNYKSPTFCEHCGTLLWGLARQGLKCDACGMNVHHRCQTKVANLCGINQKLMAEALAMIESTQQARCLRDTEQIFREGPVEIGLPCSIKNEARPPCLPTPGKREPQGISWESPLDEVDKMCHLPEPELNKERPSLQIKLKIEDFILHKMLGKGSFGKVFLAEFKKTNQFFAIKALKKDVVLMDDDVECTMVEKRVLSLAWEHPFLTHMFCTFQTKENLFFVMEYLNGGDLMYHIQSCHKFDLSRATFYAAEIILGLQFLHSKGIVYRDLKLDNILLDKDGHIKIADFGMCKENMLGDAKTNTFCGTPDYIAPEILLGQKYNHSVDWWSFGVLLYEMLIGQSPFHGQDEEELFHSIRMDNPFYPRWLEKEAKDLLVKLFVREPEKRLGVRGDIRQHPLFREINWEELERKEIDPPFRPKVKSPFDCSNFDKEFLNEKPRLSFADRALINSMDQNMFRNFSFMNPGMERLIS

Take `Cc1nc(-c2ccccc2)n2nc(NCCCN3CCOCC3)ncc12`: the inhibition (usually the change of the read-out against control, counted positive when it falls) in [1] is 4.35%; in assay [2], -0.08%; in assay [3] it was -1.15%; in assay [4], 1.47%; in assay [5], -0.08%; in assay [6] it was 1.18%. Besides, the inhibition was found to be 2.05% in assay [7], 2.52% in assay [8], 3.13% in assay [9] and 2.7% in assay [10].

On to `O=C1Nc2ccccc2/C1=C/Nc1ccc2[nH]c(=O)[nH]c2c1`, for which the inhibition is 4.72% in [1]; 1.72% in assay [2]; 0.7% in assay [3]; 2.03% in assay [4]; 4.75% in [5]; 1.79% in assay [6]. For the same molecule, the inhibition was determined as 2.19% in [7], 4.45% in assay [8], 16.5% in assay [9] and 5.28% in [10].

As to `Nc1nccc(-c2c(-c3ccc(F)cc3)nn3cc(C(F)(F)F)ccc23)n1`, the inhibition in assay [1] was -0.26%; in [2] it was -0.75%; in assay [3], -1.18%; in [4], -0.19%; in [5] it was -0.16%; in assay [6], -0.91%. The inhibition is 2.07% in assay [7], 0.77% in assay [8], 3.05% in assay [9] and 1.62% in assay [10].

Turning to `C[C@@H](Oc1cc(-n2cnc3ccc(OC[C@@H](O)CO)cc32)sc1C(N)=O)c1ccccc1Cl`, the inhibition was -0.26% in assay [1]; -0.24% in assay [2]; 1.09% in assay [3]; -0.9% in [4]; 0.85% in assay [5]; -1.05% in assay [6]. Besides, the inhibition in [7] is 2.03%; in assay [8], -1.17%; in assay [9], 0.36%; in assay [10], 0.81%.

For the molecule `Cc1cc(Cl)cc2c1NC(=O)C2=NNc1ccc(S(N)(=O)=O)cc1`, the inhibition was found to be 1.99% in assay [1]; 0.57% in [2]; 0.13% in assay [3]; 1.67% in assay [4]; 3.19% in [5]; 0.04% in assay [6]. Besides, the inhibition in assay [7] was determined as 1.07%; in [8] it was 2.49%; in assay [9] it was 2.15%; in assay [10], 2.28%.

In the case of `COc1cccc(-n2nc(C)c3c(N/N=C(\C)c4ccncc4)ncnc32)c1`, the inhibition in assay [1] was -0.03%; in assay [2], -1.18%; in [3], -0.8%; in assay [4], -0.03%; in assay [5], -0.11%; in assay [6] it was 0.75%. The inhibition in assay [7] came to 0.46%; in assay [8], 0.01%; in assay [9], 0.3%; in assay [10], 0.82%.

As to `Cc1ccc2c(-c3ccnc(Nc4cccc(C(F)(F)F)c4)n3)c(-c3ccccc3)nn2n1`, the inhibition in assay [1] is 5.36%; in [2], 1.34%; in assay [3], 1.37%; in assay [4], 2.13%; in [5], 3.7%; in assay [6] it was 1.37%. Besides, the inhibition was 5% in [7], 7.68% in assay [8], 39.8% in assay [9] and 12.8% in assay [10].

Regarding `COc1ccc2ncnc(Nc3ccc(OCc4ccccc4)cc3)c2c1`, the inhibition in [1] is 5.03%; in assay [2], 0.61%; in [3], -0.95%; in [4], 1.21%; in [5] it was 1.19%; in [6], 0.9%. Further, the inhibition in [7] was 1.9%; in [8], 3.89%; in assay [9], 3.35%; in assay [10] it was 0.24%.

As to `NS(=O)(=O)c1ccc(Nc2cc(-c3cccc(O)c3)n[nH]2)cc1`, the inhibition in assay [1] is 5.97%; in [2], 2.37%; in assay [3], 3.83%; in assay [4], 3.09%; in assay [5] it was 3.2%; in [6], 1.35%. Further, the inhibition was 3.75% in assay [7], 4.8% in assay [8], 11.4% in assay [9] and 5.45% in assay [10].

As to `COc1cc(/C=N/Nc2ncnc3c2cnn3C(C)C)ccc1O`, the inhibition stood at 5.96% in [1]; 1.94% in assay [2]; 1.52% in assay [3]; 1.33% in assay [4]; 4.03% in [5]; 1.47% in assay [6]. Besides, the inhibition in assay [7] came to 4.67%; in assay [8], 1.79%; in assay [9], 1.16%; in [10], 1.45%.
